Consider 35 compounds from ChEMBL document CHEMBL3433997, “St. Jude Leishmania screening dataset” (2016).

Holding throughout (assay type): functional
In experiment [1] the target is Solute carrier family 2, facilitated glucose transporter member 1 (Homo sapiens) (UniProt P11166). Put plainly: ST_JUDE_LEISH: Cytotoxicity at 2uM final concentration against transgenic Leishmania Mexicana promastigotes LmGLUT1 that are glucose transport deficient and complemented with the human glucose transporter GLUT1. Activity is measured by DNA content using SYBR green in vitro.
Sequence of Solute carrier family 2, facilitated glucose transporter member 1 (Homo sapiens) (P11166 whole entry): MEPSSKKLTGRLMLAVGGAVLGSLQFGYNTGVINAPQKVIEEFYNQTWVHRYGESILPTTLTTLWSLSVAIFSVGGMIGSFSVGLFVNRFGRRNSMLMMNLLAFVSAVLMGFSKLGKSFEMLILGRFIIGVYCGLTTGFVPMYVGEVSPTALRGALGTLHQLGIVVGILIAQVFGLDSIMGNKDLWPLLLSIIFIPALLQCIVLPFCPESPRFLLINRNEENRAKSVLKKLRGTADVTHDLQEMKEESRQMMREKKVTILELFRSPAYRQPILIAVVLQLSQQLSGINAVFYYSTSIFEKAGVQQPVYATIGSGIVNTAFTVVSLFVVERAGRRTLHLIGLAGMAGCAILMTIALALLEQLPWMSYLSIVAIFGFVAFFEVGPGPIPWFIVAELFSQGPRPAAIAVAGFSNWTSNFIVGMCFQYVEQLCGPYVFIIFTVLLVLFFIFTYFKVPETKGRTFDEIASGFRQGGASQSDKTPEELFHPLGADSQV

The target of experiment [2] is Hexose transporter 1 (Plasmodium falciparum) (UniProt O97467). As to the kind of experiment: ST_JUDE_LEISH: Cytotoxicity at 2uM final concentration against transgenic Leishmania Mexicana promastigotes LmPfHT that are glucose transport deficient and complemented with the Plasmodium falciparum hexose transporter. Activity is measured by DNA content using SYBR green in vitro.

Experiment [3] deals with Glucose transporter (Leishmania mexicana) (UniProt O61059). As to the kind of experiment: ST_JUDE_LEISH: Cytotoxicity at 2uM final concentration against transgenic Leishmania Mexicana promastigotes LmGT2 that are glucose transport deficient and complemented with the L. Mexicana glucose transporter 2. Activity is measured by DNA content using SYBR green in vitro.

Broadly, the inhibition is the drop in the measured response relative to a control, in per cent. As to `CCC(CC)n1c(C)cc2c3c(N)nc(N)nc3ccc21`, the inhibition in experiment [1] was 89.4%; in experiment [2] it was 90%; in experiment [3] it was 70.8%.

Regarding `CCCCCN1CCC(CNS(=O)(=O)c2ccc(C(=O)Nc3cccc(C(F)(F)F)c3)cc2)CC1`, the results for the inhibition in experiment [1], in experiment [2] and in experiment [3] were 0.47%, 0.02% and -0.33%, respectively.

As to `CC1CN(Cc2ccccc2)CCN1c1ccc(NC(=O)c2cccs2)cc1` (stereo not given), the inhibition in experiment [1] turned out to be 10.9%; in experiment [2], 12.3%; in experiment [3], 10.8%.

As to `CC(C)(Cc1ccc(Cl)cc1)NCCCCCCNCCc1ccc(O)c(O)c1`, the inhibition is -0.5% in experiment [1], -2.96% in experiment [2] and -1.18% in experiment [3].

`CCOc1ccc(C2CCN(CCCCNC(=O)c3ccc(NC(=O)c4ccc(Cl)cc4)cc3)CC2)c(Cl)c1`: the results for the inhibition in experiment [1], in experiment [2] and in experiment [3] were 1.99%, 4.55% and 1.92%, respectively.

As for `O=C(NCCCN1CCOCC1)c1csc(Nc2ccc(Cl)c(Cl)c2)n1`, the inhibition was found to be 0.69% in experiment [1], 0.58% in experiment [2] and 0.12% in experiment [3].

With `CC(=O)NCCNc1nccc(N2CCc3ncnc(Nc4ccc(OCc5cccc(F)c5)c(Cl)c4)c3C2)n1`, the figures for the inhibition in experiment [1], in experiment [2] and in experiment [3] were 0.07%, -2.13% and -2.74%, respectively.

`COc1cc2c(cc1OC)CC(NCCCCCCNCCc1ccc(Cl)cc1)CC2` (stereo not given): the inhibition is 0.92% in experiment [1], -1.16% in experiment [2] and 0.76% in experiment [3].

With `CC1(C)CCCN(C(=O)c2cccc(-n3nc(-c4ccc(Cl)cc4)cc3N)c2)C1`, the results for the inhibition in experiment [1], in experiment [2] and in experiment [3] were 2.79%, 1.98% and 2.07%, respectively.

`Nc1nc(N)c2c(ccc3c2ccn3CCCCO)n1`: the values for the inhibition in experiment [1], in experiment [2] and in experiment [3] were 5.49%, 7.01% and 6.28%, respectively.

Consider `Cn1cccc1C(=O)C(=O)Nc1cccc(-c2ccc(-c3nc4cc(C(F)(F)F)ccc4[nH]3)cc2)c1`, for which the figures for the inhibition in experiment [1], in experiment [2] and in experiment [3] were 4%, 2.42% and -0.4%, respectively.

For the compound `CC(C)c1ccc(NC(=O)c2cccc(CN3CCCN(CC4CCCCC4)CC3)c2)cc1`, the inhibition in experiment [1] was 11.7%; in experiment [2], 7.21%; in experiment [3] it was 9.65%.

For `NCC1CCCN1Cc1cccc(-c2ccc(-c3nc4cc(C(F)(F)F)ccc4[nH]3)cc2)c1` (stereo not given), the values for the inhibition in experiment [1], in experiment [2] and in experiment [3] were 0.06%, 0.65% and -0.43%, respectively.

Regarding `Cc1cccc2nc(-c3ccc(-c4ccc(NC(=O)C(C)CN(C)C)cc4)s3)[nH]c12` (stereo not given), the inhibition in experiment [1] was 4.89%; in experiment [2] it was 6.11%; in experiment [3], 3.65%.

Regarding `Cc1ccc(NC(=O)c2c(C)noc2-c2snnc2C)cc1`, the inhibition in experiment [1] was 3.24%; in experiment [2], 4.05%; in experiment [3] it was 3.02%.

As for `COc1ccc2c(c1)c(C1CCN(CCCCNC(=O)c3ccc(-c4ccc(C(F)(F)F)cc4)cc3)CC1)cn2C(C)C`, the results for the inhibition in experiment [1], in experiment [2] and in experiment [3] were -0.71%, 1.93% and 0.76%, respectively.

On to `CO/C(=C\C=C\c1cc2cc(Cl)c(Cl)cc2[nH]1)C(=O)NCCCCN1CCN(c2ccccc2OC)CC1`, for which the inhibition in experiment [1] stood at 3.1%; in experiment [2], 2.16%; in experiment [3] it was 1.91%.

Consider `Cc1cc(N[C@@H](CC(C)C)C(=O)Nc2ccccc2)nc(NCC2CCCCC2)n1`, for which the results for the inhibition in experiment [1], in experiment [2] and in experiment [3] were 10.2%, 9.8% and 5.12%, respectively.

`CCN(CC)CCCC(C)Nc1ccnc2ccc(-c3ccccc3)cc12` (stereo not given): the inhibition was -0.2% in experiment [1], -0.17% in experiment [2] and 1.04% in experiment [3].

Regarding `CCN(CCCN1CCCCC1)c1cc(C)nc(Nc2ccc(Br)cc2F)n1`, the inhibition in experiment [1] came out at 0.13%; in experiment [2], 2.96%; in experiment [3], 1.34%.

With `COc1ccc(NC(=O)[C@H](CC(C)C)Nc2cc(C)nc(NCCOc3ccccc3)n2)cc1`, the inhibition in experiment [1] is 1.07%; in experiment [2], 2.71%; in experiment [3] it was -0.23%.

As to `Cc1cccc2nc(-c3ccc(-c4cccc(C(=O)N5CCCCC5C(C)O)c4)s3)[nH]c12` (stereo not given), the inhibition in experiment [1] came to 1.3%; in experiment [2], 2.52%; in experiment [3], 3.46%.

Regarding `Cn1nc(-c2cccc(CNC3CCc4ccccc43)c2)c2cnc(NCCCN3CCCC3)nc21` (stereo not given), the values for the inhibition in experiment [1], in experiment [2] and in experiment [3] were 29.9%, 32.6% and 25.9%, respectively.

For the compound `CCNc1cc(C(=O)N[C@@H](Cc2ccccc2)[C@H](O)CNC2CCCCC2)cc(N2CCCCS2(=O)=O)c1`, the inhibition stood at 8.15% in experiment [1], 4.98% in experiment [2] and 7.3% in experiment [3].

Consider `COc1cc(OCCCN(C)Cc2ccc(OC)c(OC)c2)ccc1NC(=O)c1cccc2c(O)c3cccc(F)c3nc12`, for which the results for the inhibition in experiment [1], in experiment [2] and in experiment [3] were 2.95%, 2.52% and 0.63%, respectively.

As to `Cc1cc(C(=O)Nc2ccc3c(c2)CCN3C2CCN(Cc3cccc4cc[nH]c34)C2)no1` (stereo not given), the inhibition in experiment [1] was determined as 2.23%; in experiment [2], 1.71%; in experiment [3] it was 3.09%.

Turning to `COc1ccc2nccc(N3CCCN(CCNS(=O)(=O)c4ccc5c(c4)NC(=O)CS5)CC3)c2n1`, the inhibition is 0.19% in experiment [1], 1% in experiment [2] and -0.73% in experiment [3].

Consider `CN1CCN(CC(=O)Nc2ccc(-c3ccc(-c4nc5cc(C(F)(F)F)ccc5[nH]4)cc3)cc2)CC1`, for which the inhibition in experiment [1] came to 2.58%; in experiment [2] it was 0.64%; in experiment [3], 1.55%.

For `C[C@@H](N/C(=N\c1ccccc1Cl)Nc1ccc(C#N)cc1O)c1ccc(Br)cc1`, the inhibition in experiment [1] was found to be 6.22%; in experiment [2], 5.06%; in experiment [3] it was 3.66%.

Regarding `Oc1cccc2c1CC(NCc1ccccc1)CC2` (stereo not given), the inhibition in experiment [1] was found to be 1.86%; in experiment [2], 1.22%; in experiment [3], 2.32%.

For `CC(O)C1CCCCN1C(=O)c1cccc(-c2cccc(-c3nc4cc(F)ccc4[nH]3)c2)c1` (stereo not given), the figures for the inhibition in experiment [1], in experiment [2] and in experiment [3] were 3.45%, 3.21% and 1.62%, respectively.

For the compound `CC(C)NCc1ccc(-c2ccc(-c3nc4cc(C(F)(F)F)ccc4[nH]3)cc2)cc1`, the inhibition was 1.09% in experiment [1], -1.61% in experiment [2] and 2.69% in experiment [3].

As for `Cc1[nH]c(C)c(-c2ccc(-c3ccc(Cl)cc3)nc2)c(=O)c1Cl`, the inhibition is 0.56% in experiment [1], 1.71% in experiment [2] and -0.19% in experiment [3].

For `CCCOc1ccc(C(=O)Nc2nonc2-c2ccc(OC)c(OC)c2)cc1`, the figures for the inhibition in experiment [1], in experiment [2] and in experiment [3] were 8.69%, 7.86% and 5.89%, respectively.

Regarding `Fc1ccc(NC(=S)NCCc2ccccc2)cc1`, the inhibition in experiment [1] was 0.73%; in experiment [2] it was -2.25%; in experiment [3], 0.04%.
